Compound activity as filed in PubChem.
LANA DNA inh: blocks KSHV LANA C-terminal domain binding to DNA | MBP-C-LANA/FAM-LBS DNA binding, fluorescence polarization | inhibition, % at 9 µM | hit rate 0.078% among 340,000 | AID 504423;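 active means highest replicate inhibition at or above 60% at 9 µM, even if other replicates fall short; inactive means all replicates below 60% inhibition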;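 further: 0% = neutral control wells and 100% = 4 µM acridine orange control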
EBV gp42 inh: EBV gp42 inhibition; Q1HVG2; Fluorescence polarization binding assay, mP read-out; inhibition, % (tested at 21.74 µM); hit rate 0.42% among 220,000; in the data active means inhibition above about 50%
Target sequence (Q1HVG2 whole entry, looked up): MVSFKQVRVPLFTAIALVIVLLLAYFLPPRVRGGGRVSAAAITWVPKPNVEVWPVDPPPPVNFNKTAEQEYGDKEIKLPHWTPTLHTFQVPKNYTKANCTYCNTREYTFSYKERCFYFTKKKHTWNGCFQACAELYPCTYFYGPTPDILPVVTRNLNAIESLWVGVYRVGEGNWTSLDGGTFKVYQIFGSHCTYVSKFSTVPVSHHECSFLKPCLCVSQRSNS
LANA-H2A inh: blocks KSHV LANA binding to histone H2A/H2B. Q9QR71. cell-free LANA-H2A/H2B peptide, fluorescence polarization. inhibition, % (test concentration not listed). hit rate 0.6% among 320,000. AID 2629; in the data active means inhibition mostly above about 10%, no sharp cut-off; inactive means mostly below about 6.7%
eLon inh: inhibitors of E. coli Lon protease | P0A9M0 | AID 602123 | inhibition, % at 7.94 µM | hit rate 0.42% among 360,000 | purified E. coli Lon protease, fluorescence polarization; in the data active means inhibition above about 13%, passing the limit was not always enough;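 further: 0% = enzyme with probe and DMSO and 100% = no enzyme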
GLD-1 TGE inh: GLD-1-TGE RNA interaction inhibition (C. elegans); purified GLD-1 + fluorescein TGE RNA, fluorescence polarization; AID 2280; Q17339; inhibition, % at 5.96 µM; hit rate 0.44% among 320,000;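 active means percent inhibition above a per-plate cutoff, the plate mean of test compounds plus 3 SD, cut at about 30% in these data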;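 further: 0% = DMSO wells with GLD-1 and probe and 100% = wells lacking GLD-1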
Keap1 Nrf2 FP: inhibitors of human Keap1-Nrf2 protein-protein interaction | Keap1 Kelch-Nrf2 peptide fluorescence polarization, 1536-well | inhibition, % at 9.4 µM | hit rate 0.15% among 340,000 | Q14145; in the data active means inhibition above about 12%;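 further: human Keap1 Kelch domain with fluorescein labeled Nrf2 9mer peptide probe; 0% = neutral control wells and 100% = peptide positive control; higher means more block of Keap1 binding to Nrf2 peptide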
Numbers without * were called inactive; / = no result given; + = active, no number; ! = not confirmed by another sample. In the library only some 1.5% were active in any assay of this set; here they are far more common.

SMILES	LANA DNA inh	EBV gp42 inh	LANA-H2A inh	eLon inh	GLD-1 TGE inh	Keap1 Nrf2 FP
C=CCN(CC=C)C(=O)C1c2ccccc2Oc2ccccc21	/	/	/	8.1	/	/
CCOc1ccc(C=NNc2ccc(S(=O)(=O)Nc3ccccc3C(=O)O)cc2[N+](=O)[O-])cc1	0.5	/	-0.6	-18.2	7.1	0.8
Cc1ccc(NC(=O)CN(C)C(=O)COC(=O)CNS(=O)(=O)c2ccc(Br)cc2Cl)cc1	-0.2	/	0.3	0.9	0.8	-4.4
CN1/C(=C\P(=O)(N(C)C)N(C)C)C(C)(C)c2ccccc21	-3.0	-0.2	-14.4	5.0	58.8*	-18.8
CCOC(=O)c1c(NC(=O)CCS(=O)(=O)c2ccccc2)sc2c1CCN(C)C2	-4.7	/	52.6*	-48.3	-2.7	-13.4
CCC(CC)=N/N=C/c1c(O)n(CC)c2cc(C3=NNC(=O)CC3)ccc12	-1.0	-22.1	-4.2	-2.6	-20.2	-0.5
CCN(CC(=O)NCc1cccs1)C(=O)COc1ccc(C(C)=O)cc1	0.2	/	+	-18.2	0.5	-3.1
CCCOc1ccc(C(=O)ON=C2CCN(C)CC2)cc1	-0.1	-15.5	31.3*	4.6	1.4	-3.9
CCCCC1=CC2=C(c3ccco3)C(=O)C(C)(OC(=O)c3ccc(OC)cc3)C(=O)C2=CN1Cc1ccccc1 (stereo unspecified)	2.4	52.3*	12.1	-17.4	44.4*	3.4
COc1ccc(C(c2nnnn2-c2c(C)cccc2C)N2CCN(C/C=C/c3ccccc3)CC2)cc1 (stereo unspecified)	/	/	/	-13.1	/	/
CCCn1cnnc1CNC(=O)[C@H]1O[C@@H](n2ccc(=O)[nH]c2=O)[C@H](O)[C@@H]1O	/	/	/	3.5	/	/
Oc1ccc(C=Nc2cccc3ncccc23)c(O)c1	0.7	-11.4	0.4	2.0	54.8*	2.8
O=c1oc2c(O)c(O)cc3c(=O)oc4c(O)c(O)cc1c4c23	127.3*	86.5*	2.3	-5.8	8.4	2.9
Cc1ccn2cc(CNC(=O)c3ccc(Br)o3)nc2c1	-1.4	-5.0	-2.6	-1.5	2.9	-6.9
CCN(CC)S(=O)(=O)c1ccc(N2CC(C(=O)NCCc3ccc(Cl)cc3)CC2=O)cc1 (stereo unspecified)	0.0	/	+	-0.6	-3.3	-4.2
CC1=C(C(=O)N(C(C)C)C(C)C)CC(CC(=O)NCCCCc2ccccc2)C(=O)N1Cc1ccc(C(C)(C)C)cc1 (stereo unspecified)	/	/	/	13.3	/	/
Cc1c(/C=N/NC(=O)c2cccnc2)c2ccccc2n1Cc1ccccc1	1.3	-12.6	11.8*	-9.2	-1.8	1.6
Cc1ccc(N2CC(C(=O)NCCN3CCOCC3)CC2=O)cc1 (stereo unspecified)	-0.7	/	-0.6	-1.8	1.7	1.6
O=C(Cn1nc(-c2ccccc2)c2ccccc2c1=O)Nc1cccnc1	0.3	0.3	0.3	-2.1	-3.6	-1.9
CC1CCc2sc(C(=O)NN)cc2C1 (stereo unspecified)	0.4	-1.8	-0.1	-0.2	72.0*	-0.4
C=CCSc1nnc(NC(=O)Cn2cnc3c2c(=O)n(C)c(=O)n3C)s1	0.8	-4.3	77.6*	-0.6	-4.3	-6.2
Cc1ccsc1C(=O)N1CCN(S(=O)(=O)c2cccs2)CC1	-0.6	-8.3	149.2*	3.8	6.2	-6.0
CCOC(=O)N1CCN(c2cc(NCCC(=O)O)c3c4c(onc24)-c2ccccc2C3=O)CC1	-27.1	-4.2	36.6*	8.8	22.5	-251.9
COc1ccc(-c2c(C(=O)c3ccccc3)[nH]c(N)c2C(=O)c2ccc(Br)cc2)cc1OC	/	/	/	-7.2	/	/
CC(C)C12CN3CC(C(C)C)(CN(C1)C3c1ccccc1)C2O (stereo unspecified)	1.7	0.5	8.5*	-5.4	-3.9	-3.1
SMILES	LANA DNA inh	EBV gp42 inh	LANA-H2A inh	eLon inh	GLD-1 TGE inh	Keap1 Nrf2 FP
CSc1ccc(CN2CCC(C)(Oc3cccc(Cl)c3)C2)cc1 (stereo unspecified)	/	/	/	-1.1	/	/
CC1=C(C(=O)N(C(C)C)C(C)C)CC(CC(=O)NCc2ccco2)C(=O)N1Cc1ccc(C(C)(C)C)cc1 (stereo unspecified)	/	/	/	12.5	/	/
CCOc1ccc(N2C(=O)C3ON(C)C(c4ccc([N+](=O)[O-])cc4)C3C2=O)cc1 (stereo unspecified)	1.5	-17.2	-1.6	-4.2	-1.4	2.0
Cn1nc(CC(=O)NC2CCCCCCCCCCC2)c2ccccc2c1=O	-2.5	-20.8	-3.7	-2.6	-2.0	-1.3
CS(=O)(=O)c1cccc(C(=O)Oc2ccccc2)c1	12.2	-2.1	37.8*	-5.9	3.3	-7.1
O=c1cc(-c2ccccc2)nc2c(-c3ccccc3)c(C(F)(F)F)[nH]n12	/	59.9*	-1.4	5.3	8.9	/
COc1cc(C)c(NC(=S)Nc2ccc(Cl)c(Cl)c2)cc1OC	0.8	-1.5	-1.8	-3.7	4.1	-5.0
